From PubChem BioAssay (NCI)
The panel holds about 79,000 compounds, 15% with a hit somewhere; the sample as a whole holds those more often. No stated cut-off is given here; in the data, active means growth inhibition above about 70%; inactive means the rest.

How the values were obtained:
[1] = NCI Yeast Anticancer Drug Screen. Data for the rad50 strain (AID 155);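 further: 0% = growth of vehicle-only cultures of the same strain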; details: S. cerevisiae rad50 strain growth inhibition; at 50.0 µM; stronger effect = higher value
How it was run: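 Cells are treated with compound, grown, and their growth is then scored against vehicle-only cultures of the same repair-deficient yeast strain.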

[2] = NCI Yeast Anticancer Drug Screen. Data for the mec2-1 strain (AID 157); details: S. cerevisiae mec2-1 strain, at 50.0 µM, stronger effect = higher value
How it was run: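 Cells of the genetically defined mec2-1 yeast strain are incubated with test compound. Inhibition of growth is calculated against vehicle-treated controls.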

[3] = NCI Yeast Anticancer Drug Screen. Data for the sgs1 mgt1 strain (AID 161);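 further: 0% = growth of cultures given vehicle only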; details: S. cerevisiae sgs1 mgt1 strain, at 50.0 µM, stronger effect = higher value
How it was run: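 Genetically altered yeast, compound exposure, growth inhibition relative to vehicle.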

[4] = NCI Yeast Anticancer Drug Screen. Data for the cln2 rad14 strain (AID 165);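 further: 0% = growth equal to vehicle treated cultures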; details: S. cerevisiae cln2 rad14 strain, at 50.0 µM, stronger effect = higher value
How it was run: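 The screen exposed genetically defined yeast (cln2 rad14) to test compounds and scored growth inhibition relative to vehicle-treated controls.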

[5] = NCI Yeast Anticancer Drug Screen. Data for the bub3 strain (AID 167); details: S. cerevisiae bub3 mutant strain, at 50.0 µM, stronger effect = higher value
How it was run: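 Part of a panel of yeast mutants defective in DNA damage repair or cell cycle regulation. Each strain is grown with compound, and inhibition is calculated relative to solvent-treated cultures.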

[6] = NCI Yeast Anticancer Drug Screen. Data for the mlh1 rad18 strain (AID 175); details: S. cerevisiae mlh1 rad18 strain growth inhibition; at 50.0 µM; stronger effect = higher value
How it was run: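 Compound-treated yeast growth, normalised to vehicle controls. Strain bears defined DNA repair mutations.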

Measured: growth inhibition

Brc1ccc2nncc(N3CC3)c2c1
inactive: [1] -13.2% | [2] -16.6% | [3] 4.55% | [4] 8.5% | [5] -9.3% | [6] -20.6%

BrC(Br)c1cccc(C(Br)Br)c1
inactive: [1] 55.7% | [2] 37.8% | [3] 27.1% | [4] 37.5% | [5] 64% | [6] 56.6%

COc1cc2ccnc(C3(OC(=O)c4ccccc4)CCN(CCc4ccccc4)CC3)c2cc1OC
inactive: [1] -1.3% | [2] -7.15% | [3] -21.9% | [4] -17.1% | [5] 2.95% | [6] -0.95%

COC(=O)c1ccccc1NP(=O)(O)Oc1ccccc1 (tested in a mixture with another compound)
inactive: [1] 9.7% | [2] -4.05% | [3] 11.5% | [4] -32.5% | [5] -2.7% | [6] -11.9%

NC1CCCCC1.[O]=[Ge].[O]=[Ge].[O]=[Ge][OH].[O]=[Ge][OH]
inactive: [1] -26.9% | [2] -10.9% | [3] -10.8% | [4] 13.1% | [5] 12.9% | [6] 4.95%

CCN(CCCl)c1cc(CN(C)C)cc(NC(=O)c2ccc(C(=O)Nc3ccccc3)cc2)c1
inactive: [1] 0.7% | [2] -18.4% | [3] 5% | [4] 26.2% | [5] 23.9% | [6] 12.4%

COc1ccc2c3c1OC1C(C)(O)C(O)CC4C(C2)N(C)CCC341 (stereo not drawn)
inactive: [1] -3.55% | [2] -4.95% | [3] -16.2% | [4] 9.3% | [5] 4.4% | [6] 14.1%

[CH3][Sn]([CH3])([CH3])[O]C(=O)C(O)c1ccccc1 (stereo not drawn)
inactive: [1] 11.6% | [2] -7.7% | [3] 5.1% | [4] 9.4% | [5] -0.05% | [6] -2.3%

O=C1C=C2c3ccccc3CC(C(=O)O)C2CC1 (stereo not drawn)
inactive: [1] -20.5% | [2] -14.2% | [3] -3.45% | [4] -22.9% | [5] 2.3% | [6] 9%

COP(=O)(OC)/C(=C/c1c[nH]c2ccccc12)C(=O)O
inactive: [1] -12.7% | [2] -71.6% | [3] -55.9% | [4] -34.9% | [5] -20.7% | [6] -32.2%

O=S(=O)(O)O.[Co+2].[NH-]CC[NH-].[NH-]CC[NH-].[NH-]CC[NH-]
inactive: [1] 11.1% | [2] 21.9% | [3] 9.75% | [4] 17.8% | [5] 3.2% | [6] 1%

[N-]=[N+]=NP1(=O)OC(c2ccccc2)=CCN1c1ccccc1 (stereo not drawn)
inactive: [1] -9.2% | [2] -9.5% | [3] -8.45% | [4] 20.7% | [5] 8.65% | [6] -4.1%

OCC(O)C(O)C(O)C1C[O][Sb][O]1 (stereo not drawn)
inactive: [1] 0.85% | [2] 3.6% | [3] 7.85% | [4] -11.2% | [5] -2.85% | [6] 8.2%
